Test results from PubChem BioAssay (NCI).
About 83,000 compounds went through this panel and 20% of them were active in at least one assay; those are over-represented in the sample as a whole.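 Assay: single dose, 48 h. Readout: percent growth (0 = no net growth; negative = cell death). Active: <10.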 A number with no mark means an inactive call. Calls of active or inactive are those of the source.

Tests used:
Assay in all cases: NCI-60 one-dose screen, 48 h (100 = growth as untreated, 0 = no growth, -100 = all killed)
Conditions in all cases: 10 µM unless noted
NCI-H23 lung = system: NCI-H23 lung
NCI-H226 lung = system: NCI-H226 lung
NCI-H322M lung = system: NCI-H322M lung
HOP-62 NSCLC = system: HOP-62 NSCLC
NCI-H460 lung = system: NCI-H460 lung
NCI-H522 lung = system: NCI-H522 lung
A549/ATCC NSCLC = system: A549/ATCC NSCLC
786-0 renal = system: 786-0 renal
COLO 205 colon = system: COLO 205 colon
DU-145 prostate = system: DU-145 prostate
MALME-3M melanoma = system: MALME-3M melanoma
MDA-MB-231 breast = system: MDA-MB-231 breast
RXF 393 renal = system: RXF 393 renal
SF-268 CNS = system: SF-268 CNS
SF-295 CNS = system: SF-295 CNS
UACC-257 melanoma = system: UACC-257 melanoma
M14 melanoma = system: M14 melanoma
HCT-15 colon = system: HCT-15 colon
SF-539 CNS = system: SF-539 CNS
K-562 leukemia = system: K-562 leukemia

Compound | growth (NCI-H23 lung) [%] | growth (NCI-H226 lung) [%] | growth (NCI-H322M lung) [%] | growth (HOP-62 NSCLC) [%] | growth (NCI-H460 lung) | growth (NCI-H522 lung) | growth (A549/ATCC NSCLC) [%] | growth (786-0 renal) [%] | growth (COLO 205 colon) [%] | growth (DU-145 prostate) | growth (MALME-3M melanoma) [%] | growth (MDA-MB-231 breast) [%] | growth (RXF 393 renal) [%] | growth (SF-268 CNS) [%] | growth (SF-295 CNS) [%] | growth (UACC-257 melanoma) [%] | growth (M14 melanoma) [%] | growth (HCT-15 colon) [%] | growth (SF-539 CNS) [%] | growth (K-562 leukemia)
Cc1nn(-c2ccc(Cl)cc2)c2nc3c(nc12)C(=O)C(=O)c1ccccc1-3 | 75.5 | 65.2 | 65.1 | 72.1 | 5.27% (active) | 79.7% | 18.2 | 89.5 | 54.3 | -22% (active) | 36.8 | 40.4 | 89.6 | 89.3 | 12.1 | 69.2 | 75.5 | 73.9 | – | –
Cc1cc(C)c(OC(=O)CSc2nc3ccccc3c(=O)n2CCc2ccccc2)cc1C | 101 | 84.8 | 89.3 | 104 | 74.1% | 98% | 91.9 | 105 | 96 | 110% | – | 80.1 | – | 97.1 | 87.3 | 103 | 102 | 52.7 | 97.3 | –
O=C(/C(=C/c1ccc([N+](=O)[O-])cc1)c1ccccc1)c1ccccc1 | 67.1 | 56.6 | 74.3 | 88.9 | 65.6% | 31.4% | 48.7 | 65.3 | 87.6 | 23.4% | – | 53.6 | – | 27.8 | 67.5 | 41.1 | 51.6 | 14.6 | 83 | 3.83% (active)
COc1cc2c(C#N)n3c(c2cc1OC)C(=O)C(c1ccccc1)Oc1ccccc1-3 (stereo unspecified) | 20.5 | 21.8 | 85.5 | 53.8 | 66.9% | -32.4% (active) | 11.5 | 48.5 | 80.3 | 72.8% | – | 64.1 | – | 43 | 28.4 | 89.3 | 44.7 | 31.5 | 83.5 | 29.7%
CN=C(NC)N/N=C(C)\C=N\NC(=NC)NC | 104 | 98.8 | 107 | 100 | 104% | 102% | 100 | 102 | 102 | 109% | 105 | 97.8 | – | 99.5 | 96.5 | 100 | – | 101 | 99.1 | –
COc1ccc(COC(C)=O)cc1 | 113 | 104 | 112 | 101 | 111% | 118% | 100 | 99.4 | 127 | 110% | – | 125 | 108 | 101 | 116 | 109 | 108 | 97.6 | 107 | 103%
CCC1(c2ccccc2)Oc2ccccc2-n2c(C#N)c3ccccc3c2C1=O (stereo unspecified) | 97.2 | 110 | 90.3 | 93.6 | 105% | 77.5% | 93.6 | 93.9 | 106 | 114% | – | 98.5 | – | 101 | 93.3 | 90.5 | 94.3 | 94 | 105 | 86.7%
COc1ccc(/C=C(\C#N)c2ccccc2)cc1 | 95.7 | 89.6 | 97.5 | 99.6 | 98.9% | 90.1% | 81.8 | 102 | 103 | 103% | – | 78.4 | – | 95.2 | 94.7 | 85.9 | 88.7 | 59.5 | 87.3 | 28.8%
O=C(/C(=C/c1cccc([N+](=O)[O-])c1)c1ccccc1)c1ccccc1 | 68 | 58.8 | 80.6 | 91.2 | 67.9% | 43.8% | 53.6 | 68.4 | 86.3 | 19.8% | – | 51.6 | – | 34.4 | 64.2 | 36.5 | 46.4 | 16.6 | 81.6 | 4.03% (active)
